Counter-ions that a name gives are not always drawn.
Key:
Conditions in all cases: 10 µM; exposure time: 3 h pre-incubation + 3 h imaging
[1] = test system: Danio rerio larvae (5 dpf); assay: activity during period 15 (no stimuli), difference vs DMSO (percentage points (treated minus DMSO)); higher = more of the behaviour than the DMSO vehicle control
Summary of the method: (§1)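 Five-days-post-fertilisation wild-type zebrafish larvae were held in 96-well ProxiPlates and exposed to each library drug at a final 10 µM, diluted 1000× from DMSO stocks into egg water, with 48 larvae per drug. Exposure lasted 3 h before and 3 h during imaging at 28.5 °C, with images taken every 6 s across a 3-h program of rest, moving coloured lines and acoustic pulses. An ImageJ macro scored movement and upper-half location, and each behaviour score is the treated-group mean minus the vehicle-group mean, expressed in percentage points.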

[2] = test system: Danio rerio larvae (5 dpf); assay: activity during first hour (no stimuli), difference vs DMSO (percentage points (treated minus DMSO)); higher = more of the behaviour than the DMSO vehicle control
Summary of the method: as §1

[3] = test system: Danio rerio larvae (5 dpf); assay: optomotor response to blue moving lines, difference vs DMSO (percentage points (treated minus DMSO)); higher = more of the behaviour than the DMSO vehicle control
Summary of the method: as §1

[4] = test system: Danio rerio larvae (5 dpf); assay: excitability to 1-s acoustic pulses, difference vs DMSO (percentage points (treated minus DMSO)); higher = more of the behaviour than the DMSO vehicle control
Summary of the method: as §1

[5] = test system: Danio rerio larvae (5 dpf); assay: optomotor response to green moving lines, difference vs DMSO (percentage points (treated minus DMSO)); higher = more of the behaviour than the DMSO vehicle control
Summary of the method: as §1

[6] = test system: Danio rerio larvae (5 dpf); assay: optomotor response to fast red moving lines, difference vs DMSO (percentage points (treated minus DMSO)); higher = more of the behaviour than the DMSO vehicle control
Summary of the method: as §1

[7] = test system: Danio rerio larvae (5 dpf); assay: optomotor response to red moving lines, difference vs DMSO (percentage points (treated minus DMSO)); higher = more of the behaviour than the DMSO vehicle control
Summary of the method: as §1

[8] = test system: Danio rerio larvae (5 dpf); assay: startle response to 20-s acoustic pulses, difference vs DMSO (percentage points (treated minus DMSO)); higher = more of the behaviour than the DMSO vehicle control
Summary of the method: as §1

`CCCCC(=O)N(Cc1ccc(-c2ccccc2-c2nnn[nH]2)cc1)[C@H](C(=O)O)C(C)C` [Valsartan] was tested, and the “activity during period 15” value [1] was 9.35, the “activity during first hour” value [2] was 4.88 and the “optomotor response to blue moving lines” value [3] was 6.89.
For `Nc1cc(N2CCCCC2)nc(N)[n+]1[O-]` [Minoxidil], the “excitability to 1-s acoustic pulses” value [4] was 1, the “activity during first hour” value [2] was 2.82 and the “optomotor response to blue moving lines” value [3] was -6.76. The “optomotor response to green moving lines” value [5] was -7.05.
With `CC(C)N(CCCCOCC(=O)NS(C)(=O)=O)c1cnc(-c2ccccc2)c(-c2ccccc2)n1` [Selexipag] the “activity during first hour” value [2] was 4.1.
With `O=C(O)C[C@H](O)C[C@H](O)/C=C/c1c(C2CC2)nc2ccccc2c1-c1ccc(F)cc1` [Pitavastatin calcium] the “activity during period 15” value [1] was -4.44, the “activity during first hour” value [2] was -0.557 and the “optomotor response to blue moving lines” value [3] was 11. The “optomotor response to green moving lines” value [5] was 11.
In the case of `OCCOCCN1CCN(C2=Nc3ccccc3Sc3ccccc32)CC1` [Quetiapine hemifumarate], the “activity during period 15” value [1] is reported as 16.8, the “activity during first hour” value [2] is reported as 12.9 and the “optomotor response to blue moving lines” value [3] is reported as 19.9. It also gave an optomotor response [6] of -5.91.
In the case of `Nc1nc(Cl)nc2c1ncn2[C@@H]1O[C@H](CO)[C@@H](O)[C@@H]1F` [Clofarabine], the “optomotor response to red moving lines” value [7] is reported as 1.11 and the “activity during first hour” value [2] is reported as -3.77.
`CC(C)n1c(/C=C/C(O)CC(O)CC(=O)O)c(-c2ccc(F)cc2)c2ccccc21` (stereo unspecified) [Fluvastatin sodium] was tested, and the “excitability to 1-s acoustic pulses” value [4] was 3.77, the “optomotor response to red moving lines” value [7] was -2.5 and the “activity during first hour” value [2] was 1.98. For the same compound, the “optomotor response to blue moving lines” value [3] was -4.94, the “optomotor response to green moving lines” value [5] was -3.1 and the “startle response to 20-s acoustic pulses” value [8] was 1.71. It also gave an optomotor response [6] of -5.56.
In the case of `N#C[C@@H]1C[C@@H]2C[C@@H]2N1C(=O)[C@@H](N)C12CC3CC(CC(O)(C3)C1)C2` [Saxagliptin hydrochloride], the “optomotor response to red moving lines” value [7] is reported as -1.45, the “activity during first hour” value [2] is reported as 1.74 and the “optomotor response to blue moving lines” value [3] is reported as -7.01. For the same compound, the optomotor response [6] was -7.58.
In the case of `CC(C)C(=O)Nc1ccc([N+](=O)[O-])c(C(F)(F)F)c1` [Flutamide], the “optomotor response to red moving lines” value [7] is reported as -10.8, the “activity during first hour” value [2] is reported as -9.59 and the optomotor response [6] is reported as -21.1.
With `O=c1n(CCCN2CCN(c3cccc(Cl)c3)CC2)nc2ccccn12` [Trazodone hydrochloride] the “activity during period 15” value [1] was 1.62, the “activity during first hour” value [2] was -0.623 and the “optomotor response to blue moving lines” value [3] was 6.49. For the same compound, the “optomotor response to green moving lines” value [5] was 1.17.

— the supplement of paper PMC9023506
